# Source: PubChem BioAssay (National Center for Advancing Translational Sciences (NCATS))
# Rows were chosen to be rich in hits. Some 19% of all compounds tested hit in one or more screens of this group.
# HT1080 IDH1KD tx: qHTS for induction of synthetic lethality in tumor cells producing 2HG: qHTS for the HT-1080-IDH1KD cell line; AID 686971, 2013; 2% of 360,000 active; HT-1080 IDH1 knockdown viability, ATP luminescence, 48 h; Potency, µM (titrated, usually from 46.1 µM), without a hit: top-dose activity, negative = toxicity, hits mostly cytotoxic;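 also: potency is read from the fitted curve at half-maximal effect; 0% = DMSO wells and -100% = cell-free medium wells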
#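 Using the IDH1-knockdown HT-1080 line run in the same batch and compound series as the NT line, viability after 48 h at 37 °C was determined by CellTiter-Glo luminescence and expressed as % activity.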
# DT40 TDP1 no CPT: qHTS for Inhibitors of human tyrosyl-DNA phosphodiesterase 1 (TDP1): qHTS in cells in absence of CPT; DT40 Tdp1-/- hTDP1 cells, no CPT, ATP luminescence, 48 h; Potency, µM (series often up to 46.2 µM), without a hit: at the top dose activity change, negative = growth inhibition, most hits filed as inhibitors; 15% of 420,000 active; also: potency is read from the fitted curve at half-maximal effect; nearly all actives have a fitted effect of over 55% in size
#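 Growth of hTDP1-complemented DT40 Tdp1-knockout cells is measured by ATP luminescence after at least 48 hr compound exposure at 37 °C, with DMSO substituting for the 20 nM CPT used in the parallel screen.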
# TDP1 cell CPT: qHTS for Inhibitors of human tyrosyl-DNA phosphodiesterase 1 (TDP1): qHTS in cells in presence of CPT. chicken DT40 Tdp1-/-;hTDP1 cells + 20 nM CPT, ATP luminescence, 48 h. Potency, µM (series often up to 46.2 µM), for the others: at the highest dose activity change, negative = growth inhibition, most hits filed as inhibitors. 12% of 420,000 active. AID 686979, 2013; also: potency is read from the fitted curve at half-maximal effect; nearly all actives have a fitted effect of over 55% in size
#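 Chicken DT40 Tdp1-/- cells complemented with human TDP1, 400 cells/well, exposed to compounds plus 20 nM camptothecin for at least 48 h at 37 C; viability read as ATP content by CellTiter-Glo luminescence.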
# HT1080NT lethal: qHTS for induction of synthetic lethality in tumor cells producing 2HG: qHTS for the HT-1080-NT fibrosarcoma cell line; HT-1080-NT fibrosarcoma viability, CellTiter-Glo ATP luminescence, 48 h; Potency, µM (highest dose often 46.1 µM), for the others: top-dose activity, negative = less viability, usual class: cytotoxic; 1.6% of 360,000 active;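 also: NT is the 2HG producing partner of a matched IDH1 knockdown line; potency is read from the fitted curve at half-maximal effect; 0% = DMSO-treated cells and -100% = media-only wells without cells; nearly all actives have a fitted effect of over 55% in size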
#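 750 cells/well, RPMI + 5% FBS; 2 h settle, compound pin-transfer, 48 h at 37 degrees C. CellTiter-Glo 10 min RT, luminescence. Normalized to DMSO and media-only wells.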
# IL-1B inflam inh: qHTS for Inhibitors of Inflammasome Signaling: IL-1-beta AlphaLISA Primary Screen; 4.7% of 360,000 active; THP-1 LPS/ATP IL-1B secretion, AlphaLISA, 16 h; stronger effect = lower value; activity change, % at 57.5 µM; in the data active = activity change below about -50%; inconclusive = mostly about -30% to -49%
#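 THP-1 cells pretreated 1 hr with compounds (up to 57.5 uM final), then stimulated with LPS (250 ng/mL final) plus ATP (1.25 mM final); secreted IL-1B measured by AlphaLISA after 16 hr, decreased signal indicating inhibition.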
# An asterisk follows results filed as active; i = inactive; u = inconclusive; x = no result given; [ ] = remark or other dose. Unless noted, calls follow the shape of the dose curve; as a rule, active = well fitted curve in the direction sought with a large enough effect; inconclusive = small, poorly fitted or top-dose-only effect, or another doubt; inactive = no such curve, though single readings can be large; an effect the other way counts as inactive or inconclusive. Unless noted, % is scaled to controls: 0 for no effect and ±100 for the full control effect.
SMILES,HT1080 IDH1KD tx,DT40 TDP1 no CPT,TDP1 cell CPT,HT1080NT lethal,IL-1B inflam inh
O=c1c2oc3ccccc3c2ncn1Cc1ccc(Cl)cc1,4%,5%,37%,-2%,19
Cc1ccc(NC(=O)c2nc[nH]c2C(=O)NCCN(CCNC(=O)c2[nH]cnc2C(=O)Nc2ccc(C)cc2)CCNC(=O)c2[nH]cnc2C(=O)Nc2ccc(C)cc2)cc1,9%,16µM*,u,10%,u
CCOc1ccc(C(=O)NNC(=O)CN2C(=O)NC3(CCCC3)C2=O)cc1,0%,6%,-4%,3%,22
Cc1c(C(=O)N(Cc2cccc(F)c2)C2CCS(=O)(=O)C2)oc2cc(Br)ccc12 (stereo not drawn),x,18µM*,u,x,x
C=CCNC(=O)N1CCc2[nH]c3ccc(F)cc3c2C1,20%,3%,3%,5%,-7
Cc1cc(N2CCC(C(=O)Nc3ccccc3Cl)CC2)n2nc(C)c(-c3ccc(Cl)cc3)c2n1,x,-60%,7%,x,x
CCOC(=O)C1=C(COC(=O)/C=C/c2ccc(OCC)c(OC)c2)NC(=O)NC1C (stereo not drawn),-15%,u,-5%,-11%,-8
COc1ccccc1NC(=O)C(=O)NNS(=O)(=O)c1ccc2ccccc2c1,0%,26µM*,23µM*,0%,0
CC(C)(C)c1ccc(NC(=O)N2CCN(c3ccc([N+](=O)[O-])cn3)CC2)cc1,23µM*,8.2µM*,3.3µM*,u,x
C=CCOC(=O)C1=C(C)NC(C)=C(C(=O)OCC=C)C1c1ccc(C)o1,-19%,u,u,-24%,-77*
CC(=O)NCCc1ccc(C(=O)COC(=O)C2CCCCC2)cc1,21%,-17%,-14%,17%,3
COc1ccc(NC(=O)c2ccco2)cc1NC(=O)COc1cc(C)ccc1C(C)C,x,7.3µM*,8.2µM*,x,x
CCC1Cc2c(nc(N)c3c(N)nc(N4CCCCC4)c(C#N)c23)O1 (stereo not drawn),u,u,0%,-24%,x
O=C1[C@H]2[C@@H](c3ccccc3)N[C@]3(CCCN(Cc4ccccc4)C3=O)[C@H]2C(=O)N1Cc1ccccc1,-4%,u,-17%,-5%,-14
COc1ccccc1NC(=O)c1cc2c(CO)cnc(C)c2oc1=Nc1ccccc1,17%,8.2µM*,u,16%,48
COc1ccc([C@H]2C=C3CN(C(=O)OC(C)(C)C)S(=O)(=O)[C@H]3C[C@H]2OC(=O)c2cccs2)cc1,-19%,u,-22%,-4%,-2
COc1ccc(C(=O)NNC(=O)c2ccccn2)cc1,18µM*,-25%,-17%,21µM*,-18
COc1cc(OC)c2c3c(c(C4CCCCC4)nc2c1)CCC3,8%,u,u,9%,51
Cc1ccc(NC(=O)Cc2c(O)c3ccccc3[nH]c2=O)c(C)c1,-1%,-4%,-3%,2%,25
Cc1cccc(NC(=O)CSCC(=O)Nc2cccc(S(=O)(=O)N3CCCCCC3)c2)c1,-26%,u,-27%,-10%,-6
c1ccc(CN2CCC(CNc3ncnc4ccccc34)C2)cc1 (stereo not drawn),-16%,10µM*,21µM*,u,-11
CCc1ccc(S(=O)(=O)c2nnn3c2nc(N(CC)Cc2ccccc2)c2cc(Cl)ccc23)cc1,x,16µM*,9.2µM*,x,x
CCn1cnnc1SCC(=O)NCC1COc2ccccc2O1 (stereo not drawn),10%,1.8µM*,-2%,3%,0
O=S(=O)(Cc1ccccc1)N(O)c1ccccc1,2%,23µM*,21µM*,-19%,-63*
O=C(CN1CCC(Cc2ccccc2)CC1)NC(=O)NCc1ccccc1,15%,-23%,-3%,11%,-52*
SMILES,HT1080 IDH1KD tx,DT40 TDP1 no CPT,TDP1 cell CPT,HT1080NT lethal,IL-1B inflam inh
O=c1cc(CN2CCN(c3ccccc3)CC2)nc2scc(-c3ccccc3)n12,-2%,23µM*,u,-9%,42
Cc1cccc(S(=O)(=O)N2CCCc3ccccc32)c1,0%,u,26µM*,2%,34
CCCCN(C(=O)CSCC(=O)Nc1ccc(C)cc1)c1c(N)n(Cc2ccccc2)c(=O)[nH]c1=O,-5%,2%,0%,-1%,15
CCn1c(Cl)c(C=O)s/c1=N\S(=O)(=O)c1ccccc1,8.2µM*,0.37µM*,0.82µM*,13µM*,-3
O=C(CN1C(=O)c2cccnc2Oc2ccc(Cl)cc21)NC1CCCCC1,-4%,-22%,u,-1%,-4
CC1CC2(CCCC2)N(C(=O)c2ccccc2)Cc2ccccc21 (stereo not drawn),-8%,u,9.2µM*,-4%,-16
C[C@@H](C(=O)NC1CCCCC1)N1C(=O)N2CCc3c([nH]c4ccccc34)[C@@]2(C)C1=O,-3%,u,u,-8%,6
C[C@H](CO)N1C[C@H](C)[C@@H](CN(C)Cc2ccc(C(=O)O)cc2)Oc2ncc(-c3ccc(C(=O)N(C)C)cc3)cc2C1=O,-1%,-16%,10%,-2%,19
C[N+]1(C)CCC(OC(=O)C(O)(c2ccccc2)C2CCCC2)C1 (stereo not drawn),13%,-2%,0%,25%,-7
Cc1ccc(CC(=O)NCc2nc(-c3ccccc3)no2)cc1,x,-20%,1%,x,x
Cn1c(Cn2nnc3ccccc32)nnc1SCC(=O)N1c2ccccc2Sc2ccccc21,u,16µM*,13µM*,u,-3
CCc1cccc(NC(=O)Cn2nc(C)c3sc4ccccc4c3c2=O)c1,x,-11%,-8%,x,x
CC(C)(C)c1ccc(S(=O)(=O)N2CCSC2)cc1,-7%,u,-22%,0%,6
CC(CN1CCN(C)CC1)OC(=O)c1ccc(F)cc1 (stereo not drawn),12%,-8%,1%,14%,10
CN(CC(=O)Nc1ccc(F)cc1)C(=O)c1cccc(NS(=O)(=O)c2ccccc2)c1,1%,2%,-2%,3%,-11
CCc1nonc1NC(=O)c1oc2ccc(F)cc2c1C,-1%,-15%,1%,2%,-4
COc1cccc(NC(=O)CN(C)C(C)C(=O)Nc2ccc(C(C)=O)cc2)c1 (stereo not drawn),9%,0%,0%,8%,-9
COc1ccc(-n2nc(C)c3c(=O)c4c([nH]c32)CCCC4)cc1,3%,-16%,u,0%,0
COc1ccc(S(=O)(=O)N(C)C[C@H]2Oc3ccc(NS(=O)(=O)c4ccccc4)cc3C(=O)N([C@H](C)CO)C[C@@H]2C)cc1,1%,-9%,-26%,-2%,u
CCOC(=O)c1cccc(Nc2nc(-c3cccnc3)nc3ccccc23)c1,u,10µM*,23µM*,21µM*,-108*
O=[N+]([O-])c1cccc(NC(=S)N2CCCC2)c1,5%,20%,-17%,14%,18
